Consider 47 compounds from PubChem BioAssay AID2685 (National Center for Advancing Translational Sciences (NCATS), 2010).

SMILES strings stand for the structures. The campaign covered roughly 320,000 compounds. About 2,100 (0.66%) were called active. Not shown: some 53% with an inconclusive outcome. Calls come from the whole dose curve; as a rule, active = well fitted inhibition curve with a large enough effect in the signal ratio, with a control signal flat (not every such curve was filed as active); inconclusive = small, poorly fitted or top-dose-only effect, or effect the other way, or a change in a side signal; inactive = flat fitted curve, though single readings scatter; the % refers to the signal ratio. The full list was thinned out, with actives kept by preference.
Potency is the fitted concentration of half-maximal effect.

The nature of this assay: qHTS Assay for Lipid Storage Modulators in Drosophila S3 Cells.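 For cell number change: cells counted by Cell Tracker Red CMTPX staining in the red channel.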 The note with it: BODIPY lipid droplet fluorescence, 18-24 h, cells fed with added oleic acid; cell number change: measured here: cell count max response; series mostly up to 46.1 µM. Put shortly:
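Drosophila S3 cells loaded with oleic acid (400 uM, as added) and compounds at several concentrations; lipid droplets imaged by 488-nm laser-scanning cytometry, 500–530 nm intensity and object ratio to cell channel. Percent activity normalized to 20 uM Triacsin C.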
(In general: qHTS replaces the single test concentration by a dilution series.)
Turning to `COc1ccc(/C=C/C(=O)NC(C)CCc2ccccc2)cc1OC` (stereo not drawn), the Potency result was “inactive” and the cell number change came to 0.149%.

Take `COc1ccc2[nH]cc(CCNS(=O)(=O)c3ccc(C)cc3)c2c1`: the Potency result was “inactive” and the cell number change is 2.67%.

Turning to `Oc1ccc(Br)cc1-c1cc(-c2ccccc2Cl)[nH]n1`, the Potency entry was “inactive” and the cell number change is -23.2%.

For `Cc1ccc2[nH]c(=O)c(CN(CC3CCCO3)C(=S)Nc3ccccc3)cc2c1` (stereo not drawn), the Potency entry is “inactive” and the cell number change came to -9.29%.

Take `O=C(CSc1nc(-c2ccc(F)cc2)cs1)NCCN1C(=O)CSC1=O`: the Potency result is “inactive”.

Turning to `CC(=O)c1cccc(NC(=O)CN(C2CCCCC2)S(C)(=O)=O)c1`, the Potency entry was “inactive”.

`CCc1c(C)sc(NC(=S)N2CCN(C(=O)C3CCCO3)CC2)c1C(=O)OC` (stereo not drawn): the Potency entry was “inactive”.

Consider `Clc1ccc(CSc2ccc(-c3ccco3)nn2)cc1`, for which the Potency entry is “inactive”.

As for `O=C(NCC(=O)N(CCN1CCOCC1)C(C(=O)NC1CCCC1)c1ccccc1)c1cccs1` (stereo not drawn), the Potency result is “inactive” and the cell number change came to -0.374%.

As to `CCC(Sc1nnc(C)s1)C(=O)Nc1nccs1` (stereo not drawn), the Potency entry is “inactive” and the cell number change came to -15.3%.

As to `O=C(N/N=C/C=C/c1ccc([N+](=O)[O-])cc1)C1COc2ccccc2O1` (stereo not drawn), the Potency result was “inactive” and the cell number change was determined as -22.4%.

Consider `CCN(CC(=O)Nc1ccccc1C(F)(F)F)C(=O)CSCc1ccc(C)cc1`, for which the Potency result is “inactive” and the cell number change was 3.04%.

With `O=C(COc1ccc(S(=O)(=O)Nc2ccccc2)cc1)NCc1cccnc1`, the Potency result is “inactive” and the cell number change was -1.79%.

Regarding `CC(C)(C)Cc1nnc(NS(=O)(=O)c2ccccc2)s1`, the Potency result is “inactive” and the cell number change was -0.602%.

On to `Cc1ccccc1Cn1c(C)nc2ccccc21`, for which the Potency was 10.3 µM (active) and the cell number change was -15.1%.

On to `S=c1[nH]nc(-c2cccs2)n1/N=C/c1cn(-c2ccccc2)nc1-c1ccccc1`, for which the Potency entry was “inactive” and the cell number change came out at -2.97%.

Regarding `C[C@@H](O)C1NC(=O)[C@H](CCCCN)NC(=O)c2cc([N+](=O)[O-])cc(I)c2OCC[C@@H](C(N)=O)NC1=O` (stereo partly drawn), the Potency result was “inactive” and the cell number change was -6.85%.

Regarding `CC1CC(=O)Nc2ccccc2N1C(=O)CSc1ncnc2sccc12` (stereo not drawn), the Potency entry was “inactive” and the cell number change was found to be 0.129%.

As for `CCO[C@H]1OC(C(=O)N2CCN(C)CC2)=C[C@@H](C2CC2)[C@@H]1CCCO`, the Potency entry was “inactive”.

Regarding `Cn1ncc(N=Cc2ccccc2[N+](=O)[O-])c1C(N)=O`, the Potency entry was “inactive” and the cell number change was -4.8%.

Take `O=C(CCN1CCN(CCO)CC1)Nc1ccc(F)c(F)c1`: the Potency is 6.51 µM (active) and the cell number change was 1.67%.

`O=C(NCCS(=O)(=O)N1CCN(c2ccccc2)CC1)C1CC(=O)N(c2ccc(F)cc2)C1` (stereo not drawn): the Potency result is “inactive” and the cell number change was -3.13%.

In the case of `O=C(COC(=O)c1c2c(nc3ccccc13)/C(=C\c1cccs1)CCC2)Nc1ccccc1Cl`, the Potency is 0.58 µM (active) and the cell number change worked out at -12.6%.

As for `C[n+]1ccc(/C=C/c2c[nH]c3ccccc23)cc1`, the Potency was 4.11 µM (active) and the cell number change is 5.59%.

Regarding `O=C1C(=Cc2cccs2)C(=O)c2ccccc21`, the Potency was 18.4 µM (active) and the cell number change turned out to be -7.62%.

Regarding `O=Cc1c(Cl)nc2ccccn12`, the Potency entry was “inactive” and the cell number change was -2.46%.

As to `COc1cccc(NC(=O)CSc2nnc(Cn3nnc4ccccc43)n2C)c1`, the Potency entry is “inactive” and the cell number change was 1.13%.

With `CCOc1ccccc1CNC(=O)CCC(=O)N1Cc2ccccc2Oc2ncccc21`, the Potency result was “inactive” and the cell number change worked out at -10.6%.

`O=C1/C(=C/c2ccccc2F)SC(=S)N1CC(=O)N1CCCCC1c1cccnc1` (stereo not drawn): the Potency was 7.31 µM (active) and the cell number change is -0.951%.

For the compound `CCOC(=O)c1cccc(NC(=O)C(NS(=O)(=O)c2ccc3c(c2)CCN3C(C)=O)C(C)C)c1` (stereo not drawn), the Potency result is “inactive” and the cell number change was found to be 9.06%.

For the compound `Clc1ccc(OCCCc2nc(-c3cccnc3)no2)c(Cl)c1`, the Potency was 14.6 µM (active) and the cell number change is -29.5%.

Regarding `CC(C)[C@H](NC(=O)c1ccco1)C(=O)NCc1ccccc1`, the Potency result is “inactive” and the cell number change is 17.1%.

For `Cc1sc2ncn(CC(=O)N3CCCCC3)c(=O)c2c1S(=O)(=O)N1CCC(C)CC1`, the Potency entry is “inactive” and the cell number change is 18.5%.

In the case of `CC(=O)Nc1ccc(S(=O)(=O)NC(C)c2nc(-c3ccccc3)no2)cc1` (stereo not drawn), the Potency entry is “inactive” and the cell number change worked out at 16.2%.

For the compound `O=C1C(=O)N(CCN2CCOCC2)C(c2cccnc2)/C1=C(/O)c1ccccc1` (stereo not drawn), the Potency result was “inactive” and the cell number change was 0.678%.

Consider `COc1cc(NS(=O)(=O)c2ccc(NC(=S)NC(=O)c3ccco3)cc2)nc(OC)n1`, for which the Potency entry is “inactive” and the cell number change was -18.5%.

In the case of `CCOC(=O)N1CCN(C(=O)CSc2ccc(Cl)cc2)CC1`, the Potency was 2.59 µM (active) and the cell number change is 4.78%.

As for `O=C(CCN1C(=O)/C(=C/c2ccccc2)SC1=S)N[C@@H](CO)Cc1ccccc1`, the Potency entry is “inactive” and the cell number change came out at -19.2%.

For the compound `Cc1ccc(OCC(=O)Nc2cccc(-c3nnc(-c4ccccc4)o3)c2)cc1`, the Potency entry is “inactive” and the cell number change came out at 1.35%.

Consider `N/C(=N\OC(=O)C1CCCCC1)c1cccnc1`, for which the Potency entry is “inactive” and the cell number change is -2.17%.

With `CCc1ccc(N(CC(=O)NC(C)(C)C)C(=O)CCC(=O)Nc2ccccn2)cc1`, the Potency result was “inactive” and the cell number change stood at 19.3%.

`CCOC(=O)c1c(NC(=O)c2ccccc2C(=O)O)sc2c1CCC2`: the Potency entry is “inactive” and the cell number change was 7.14%.

Turning to `COc1ccccc1NC(=O)N1CCCC(CNC(=O)c2ccccc2Cl)C1` (stereo not drawn), the Potency entry is “inactive” and the cell number change is 21.5%.

For `CCOC(=O)CN1NC2(CCC(C)CC2)NC1=S` (stereo not drawn), the Potency is 18.4 µM (active) and the cell number change is 16.5%.

In the case of `CCOC(=O)N1CCN(S(=O)(=O)c2ccc(C)c(C)c2)CC1`, the Potency result is “inactive”.

Turning to `COc1ccccc1C(=O)COC(=O)c1ccc(Cl)nc1`, the Potency entry was “inactive” and the cell number change amounted to -5.19%.

As to `CCO[C@@H]1OC(C(=O)N2CCCCCCC2)=C[C@H](C2CCCCC2)[C@H]1CCCO`, the Potency result was “inactive” and the cell number change is -14.4%.
